Max dye-equivalent concentration data for 33 molecules are collected here from PubChem BioAssay AID590 (National Center for Advancing Translational Sciences (NCATS), 2007).

Structures are written as SMILES. Screen size: about 59,000 compounds; about 6,500 (11%) were called active. Another 15% or so got no clear call; they are omitted. This is one part of a sample in which actives are shown more often than they occur. No stated cut-off is given here; in the data, active means max dye-equivalent concentration above about 10 nM; inconclusive means mostly about 1.1 nM to 9.6 nM; inactive means weaker than that.

A short description of this test: qHTS Assay for Spectroscopic Profiling in A350 Spectral Region. Conditions: Compound autofluorescence, 340/450 nm, Alexa 350 dye-equivalents; hits give high values. For orientation: Quantitative high-throughput screening tests each substance at several concentrations.
Take `CC(=O)Nc1ccc(-c2cn3cccnc3n2)cc1`: the max dye-equivalent concentration is 6.3 µM (active).

Consider `Cc1ccc(C(=O)NC2CC(C)(C)NC(C)(C)C2)c(C)c1`, for which the max dye-equivalent concentration result was “inactive”.

Turning to `N#Cc1ccc(CSc2nnc(-c3ccccn3)n2-c2ccc(Cl)cc2)cc1`, the max dye-equivalent concentration result was “inactive”. Turning to `CC(C)C(=O)N1c2ccccc2NC2=C(C(=O)CCC2)C1c1ccc(N(C)C)cc1` (stereo not drawn), the max dye-equivalent concentration entry is “inactive”.

In the case of `C=CCn1c(COc2ccccc2C)nnc1SCC(=O)O`, the max dye-equivalent concentration result is “inactive”.

`COC(=O)c1c(NC(=O)CSc2nc3c(c(=O)n(C)c(=O)n3C)n2C(C)C)sc(C)c1C`: the max dye-equivalent concentration result was “inactive”.

On to `C=CCn1c(N)c(C(=O)OCC(C)C)c2nc3ccccc3nc21`, for which the max dye-equivalent concentration is 4.5 µM (active).

Turning to `O=c1[nH]c(-c2ccccc2)c(-c2ccccc2)[nH]1`, the max dye-equivalent concentration was 0.014 µM (active). Consider `COc1ccc(N2C(=O)CN=C2Nc2cccc(C)c2C)cc1OC`, for which the max dye-equivalent concentration result is “inactive”. The result for `Cc1cc(C)c(C#N)c(SCc2ccc3c(c2)OCO3)n1` reads “inactive”; that for `COc1ccc(CNc2ncnc3ccc(-c4cccnc4)cc23)c(OC)c1`, “inactive”; that for `CCCn1c(=O)c2[nH]c(-c3ccc(OCC(=O)NCCN)cc3)nc2n(CCC)c1=O`, “inactive”. The result for `CCOC(=O)c1[nH]c2ccccc2c1N=C(C)N(CC)CC` reads “inactive”. Take `CC(C)OCCCNC(=O)C1CC(=O)N(C2CCCCCCC2)C1` (stereo not drawn): the max dye-equivalent concentration result was “inactive”. `O=C(CN1CCN(c2ccc(F)cc2)CC1)Nc1cccc(C(F)(F)F)c1`: the max dye-equivalent concentration entry is “inactive”. On to `CC(=O)c1cc(-c2ccccc2)[nH]c1N1CCCC1`, for which the max dye-equivalent concentration entry is “inactive”.

As to `CC(C)Cn1c(N)c(C(=O)NCc2cccs2)c2nc3ccccc3nc21`, the max dye-equivalent concentration is 0.35 µM (active).

Take `CCOC(=O)CC1C(=O)NCCN1C(=O)COc1ccc(Br)cc1C` (stereo not drawn): the max dye-equivalent concentration entry was “inactive”. Regarding `C=CCn1c(N)c(S(=O)(=O)c2cccs2)c2nc3ccccc3nc21`, the max dye-equivalent concentration was 5.3 µM (active).

For the molecule `CCOC(=O)CSc1nncc2ccc(OC)c(OC)c12`, the max dye-equivalent concentration result was “inactive”. Regarding `CC1CN(C(=O)CN2C(=O)NC(C)(c3ccccc3)C2=O)CC(C)O1` (stereo not drawn), the max dye-equivalent concentration entry is “inactive”.

Turning to `c1ccc(-c2cn3cccnc3n2)cc1`, the max dye-equivalent concentration was 4.8 µM (active).

Consider `Cc1cc(C)n(-c2nc(SCC(=O)N3CCCC3)c3c4c(sc3n2)CCCC4)n1`, for which the max dye-equivalent concentration entry was “inactive”.

`CC(=O)NS(=O)(=O)c1ccccc1`: the max dye-equivalent concentration entry is “inactive”. As to `COCCn1c(CN2CCC(Cc3ccccc3)CC2)nc2c1c(=O)n(C)c(=O)n2C`, the max dye-equivalent concentration entry is “inactive”. Then `O=C(c1cc(-c2cccs2)on1)N1CCCCC1`, with “inactive”. With `O=C(NCc1ccc2c(c1)OCO2)c1ccc2c(c1)C(=O)N(CC1CCCO1)C2=O` (stereo not drawn), the max dye-equivalent concentration result is “inactive”. Then `CC1CCc2c(sc(NC(=O)c3ccc(Cn4cc(Br)cn4)o3)c2C(N)=O)C1` (stereo not drawn), with 0.11 µM (active); and `COc1cc2c(cc1OC)C(c1ccncc1)CC(=O)N2` (stereo not drawn), with “inactive”. `CCCC(=O)N1c2ccc(-c3csc(N)n3)cc2CC1C` (stereo not drawn): the max dye-equivalent concentration result is “inactive”. Then `CC(=O)Nc1cccc(-c2cnc3ccccc3n2)c1`, with “inactive”; and `Cc1cc(C)c(C#N)c(SCc2ccccc2C(=O)O)n1`, with 0.013 µM (active); and `CCOC(=O)c1cc2cc(C)ccc2[nH]1`, with “inactive”.
